# Sm TGR inh: qHTS Assay for the Inhibitors of Schistosoma Mansoni Peroxiredoxins; Schistosoma mansoni thioredoxin glutathione reductase (TGR), Q962Y6; purified TGR, DTNB reduction, TNB absorbance 405 nm; Potency, µM (doses to about 114 µM), actives largely listed as inhibitors; hit rate 3% among 360,000; AID 485364, 2010; also: nearly all actives have a fitted effect of over 60% in size
#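 First, TGR (20 nM dispensed) and NADPH were mixed with compound. Second, a 15 min room-temperature incubation followed. Third, further NADPH and then DTNB were added to start the reaction. Finally, TNB absorbance was monitored kinetically.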
# HCMV antiviral: qHTS Assay for inhibitors of the human cytomegalovirus (HCMV). HFF cells, HCMV-luciferase reporter, 72 h; hits give low values. activity change, negative = inhibition, % at 57.5 µM. hit rate 4.5% among 410,000; in the data active = activity change below about -60%; inconclusive = no clear call, values can overlap the other calls; inactive = above about -39%
#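 Inhibition of viral replication was scored as loss of reporter luminescence in HFFs infected with HCMV-luciferase (MOI 1 PFU/cell) for 72 h; compounds tested at 2 doses, normalized to buffer and Salinomycin controls.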
# SARS PLpro yeast: qHTS of Yeast-based Assay for SARS-CoV PLP; Potency, µM (titrated, usually from 32.9 µM), hits mostly activators; S. cerevisiae expressing SARS-CoV PLpro, growth rescue; hit rate 0.19% among 330,000; calls by dose curve; also: nearly all actives have a fitted effect of over 55% in size
# Pf growth 96h: Primary qHTS for delayed death inhibitors of the malarial parasite plastid, 96 hour incubation | P. falciparum luciferase reporter growth, 96 h | Potency, µM (highest dose often 28.7 µM), usual class: inhibitors | hit rate 6.9% among 320,000 | AID 504834, 2011
#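 Plates of compound plus infected erythrocytes (2% hematocrit, 0.05% parasitemia final) incubate 96 hours, 37 C, 5% CO2. Detection reagent added; reduced luminescence from the parasites' luciferase reporter flags inhibition.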
# Pf growth 48h: Primary qHTS for delayed death inhibitors of the malarial parasite plastid, 48 hour incubation; P. falciparum luciferase growth in erythrocytes, 48 h; Potency, µM (highest dose often 28.7 µM), actives largely listed as inhibitors; hit rate 5.9% among 310,000
#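 A one-generation exposure of luciferase-tagged malaria parasites in RPMI 1640/Albumax erythrocyte culture, 37 C and 5% CO2. Inhibition is inferred from decreased luminescence after adding detection reagent.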
# HCV inhibitor: qHTS Assay for Inhibitors of Hepatitis C Virus (HCV); Potency, µM (highest dose often 41.8 µM), usual class: inhibitors; hit rate 3.4% among 340,000; Huh7.5.1 HCVcc-Cre infection, luciferase reporter, 44 h
#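 After 44 h co-culture of compound, cells and HCVcc-Cre (~0.5 moi), substrate is added for 15 min at room temperature and luciferase measured over 15 sec. Cells were seeded at 1,000/well and pre-cultured 4 h.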
# A number is an active result; – = inactive; ? = inconclusive; · = no result shown; [ ] = another dose, or the depositor's remark. Compounds with a hit are over-represented: about 15% of the library has one in this group of screens. Unless noted, calls follow the shape of the dose curve; as a rule, active = well fitted curve in the direction sought with a large enough effect; inconclusive = small, poorly fitted or top-dose-only effect, or another doubt; inactive = no such curve, though single readings can be large; an effect the other way counts as inactive or inconclusive.
SMILES,Sm TGR inh,HCMV antiviral,SARS PLpro yeast,Pf growth 96h,Pf growth 48h,HCV inhibitor
O=c1c(-c2ccc(O)cc2O)coc2cc(O)cc(O)c12,–,–,–,1.2µM,–,–
Cc1cc(C)cc(OCC(=O)Nc2ccc(S(=O)(=O)Nc3onc(C)c3C)cc2)c1,–,–,·,·,·,·
COC(=O)CCN1CCC2CC1c1cc(Cl)ccc12 (stereo unspecified),·,–,·,·,·,–
COC(=O)c1ccccc1NC(=O)Cn1ncc2c(C)n(Cc3ccc(F)cc3)c(C)c2c1=O,–,–,·,·,·,·
CCOC(=O)N1CCN(c2nc3c(C)cccn3c(=O)c2C=O)CC1,40µM,–,–,?,?,–
O=C(C[n+]1cc(Br)cc2ccccc21)c1ccc(Br)cc1,–,–,–,?,–,–
Cc1cnc(C(=O)NC2CC(C)(C)Cc3c2cnn3-c2cccc(F)c2)cn1 (stereo unspecified),–,–,–,?,–,–
O=C(c1ccc(S(=O)(=O)NCC2CCCO2)cc1)N1CCN(c2ccccc2F)CC1 (stereo unspecified),–,–,–,–,–,–
COc1ccc(Br)cc1/C=C/C(=O)Nc1c(C)cccc1C,–,–,–,–,?,?
O=C(C[n+]1cn(C(F)F)c2ccccc21)c1ccc(Br)cc1,4µM,–,–,–,–,–
CN1C(=O)CC(N2CCC(c3nc4ccccc4[nH]3)CC2)C1=O (stereo unspecified),89µM,–,–,–,·,–
CCc1ccc2[nH]c(=O)c(CN(CCN(C)C)C(=S)NCc3ccco3)cc2c1,–,–,–,–,?,–
Cc1ccc(C)c2[nH]c(=O)c(CN(Cc3cccs3)C(=S)NCc3ccco3)cc12,–,–,–,–,10.4µM,–
CCN(CC)CCC#CC(O)(c1ccccc1)C1CCCCC1 (stereo unspecified),–,–,–,?,?,–
COc1ccc2ccccc2c1C1CC(=O)N2CN(C3CCCCC3)CSC2=C1C#N (stereo unspecified),28µM,–,–,?,·,–
COc1ccccc1N1CCN(C(=O)c2c(-c3ccccc3Cl)noc2C)CC1,–,–,–,?,?,11µM
COC(=O)c1ccccc1NC(=O)CSc1nncn1-c1cccnc1,–,–,–,?,–,–
CCCOc1ccc2cc(-c3ccccn3)c(=O)oc2c1,–,-77,–,–,–,–
CCCc1nc2c(C)cc(Br)cn2c1Cc1ccccc1OC,·,–,·,·,·,·
CN1c2ccccc2[C@]23CCN(S(=O)(=O)C(F)(F)F)C2=Cc2ccccc2[C@H]13,·,–,·,·,·,·
CCSc1nnc(NC(=O)CN2C(=O)NC3(CCCC3)C2=O)s1,–,–,–,–,–,–
NC1=NC2(CCCCC2)N=C(Nc2ccc(Br)cc2)N1,–,–,–,?,1µM,?
O=C(NCCc1ccccc1)C1COc2ccccc2O1 (stereo unspecified),–,–,–,–,–[0.00184 µM],–
O=[N+]([O-])c1ccc2c(c1)oc1ccccc12,–,-93.3,–,·,–,–
CC(C)CN(CC(C)C)c1nn[nH]n1,·,–,·,·,·,–
SMILES,Sm TGR inh,HCMV antiviral,SARS PLpro yeast,Pf growth 96h,Pf growth 48h,HCV inhibitor
N#Cc1cc([N+](=O)[O-])ccc1NC(=O)COC(=O)CN1C(=O)C2CCCCC2C1=O (stereo unspecified),·,–,–,·,·,–
c1ccc(CN2CCN(c3ncccn3)CC2)cc1,–,–,–,–,–,–
COc1ccc(OC)c(C2=Nn3c(nnc3C3CCCCC3)SC2)c1,–,?,–,9.28µM,?,15.8µM
COc1ccc(OC)c(NC(=O)C2CCCN2C(=O)OCc2ccccc2)c1 (stereo unspecified),–,–,–,–,13µM,?
O=C1NCCc2c1[nH]c1ccccc21,–,–,–,–,–,–
CSc1nc(N)nc(SCC(=O)Nc2cccc(F)c2)c1C#N,–,-65,–,–,?,?
CCOC(CNc1ncnc2sc(-c3ccccc3)cc12)OCC,?,-72,–,?,?,?
O=C(Nc1ccc2nc3n(c(=O)c2c1)CCCCC3)c1cc([N+](=O)[O-])ccc1F,–,-72,–,?,–,?
O=C(Nc1ccccc1O)c1ccc2c(c1)C(=O)N(N1C(=O)c3ccccc3C1=O)C2=O,–,–,–,9.3µM,–,–
Cn1c(CC(=O)Nc2ccccc2)c(Sc2ccccc2)c2ccccc21,–,–,–,8.3µM,?,–
O=C(Nc1ncccc1O)C1CCN(S(=O)(=O)c2ccc3ccccc3c2)CC1,?,–,–,–,?,–
O=[N+]([O-])c1cccc2ccc(/C=C/c3ccc(Cl)cc3)nc12,–,–,–,?,–,?
Cc1ccc(-c2nsc(SCC(=O)NCC3CCCO3)n2)cc1 (stereo unspecified),–,–,–,–,–,10µM
COc1cc(C(=O)NCC(c2cccs2)N2CCOCC2)ccc1OCc1ccc(Cl)cc1 (stereo unspecified),·,–,·,·,·,·
O=S(=O)(c1ccccc1)[C@@]1(c2ccc(Br)cc2)C[C@@H]2ON=C(c3ccccc3)[C@@H]2C1,–,–,–,?,?,10µM
Cc1ccc(C(=O)N/C(=C/c2cccs2)C(=O)NCc2ccco2)cc1,–,–,–,0.522µM,–,–
COc1ccc(CNC(=O)c2sc3nc4n(c(=O)c3c2C)CCCCC4)cc1,8.9µM,–,·,·,·,·
COC(=O)c1sccc1S(=O)(=O)N(CC(=O)Nc1c(C)cccc1C)c1ccc(C)c(C)c1,–,–,·,·,·,·
Cc1ccc(S(=O)(=O)N2CCN=C2SC(C)c2ccccc2)cc1 (stereo unspecified),–,–,–,?,–,?
COc1ccc(CCNC(=O)CCC(=O)n2ncc3ccc(Cl)cc32)cc1OC,–,–,–,?,–,–
CCC(C)/C=C(C)/C=C/C1=CC2=C(Cl)C(=O)C(C)(OC(C)=O)C(=O)C2=CO1 (stereo unspecified),–,·,–,9.3µM,?,–
CC1=CC(=C(c2ccc(N)cc2)c2ccc(N)cc2)C=CC1=N,·,·,·,1.1µM,2.4µM,·
COc1cc(C(=S)N2CCOCC2)ccc1OC(=O)c1ccc(Br)cc1,–,–,–,5.2µM,–,–
COc1ccccc1C(=O)Nc1ccnn1C1CCN(C(=O)c2cnsn2)CC1,–,-102.6,?,?,–,–
Cc1ccc(CNC(=O)C2CCCN(S(=O)(=O)c3cn(C)cn3)C2)cc1 (stereo unspecified),–,–,·,·,·,·

# Source: PubChem
